Measured values: PMC4336329 (PLoS ONE, 2015)
Out of some 310,000 compounds screened, about 14,000 (4.5%) showed an effect of 50% or more. Effects have a minus sign here. What follows is part of a selection rich in strong results, with near analogues and random picks from the rest.

Each compound was assayed against human ether-à-go-go-related gene (hERG) potassium channel (human, UniProt Q12809) (assay: primary screen, population patch clamp on CHO cells stably expressing hERG; higher = less effect of the substance).
Chain of human ether-à-go-go-related gene (hERG) potassium channel (Q12809 whole entry, looked up): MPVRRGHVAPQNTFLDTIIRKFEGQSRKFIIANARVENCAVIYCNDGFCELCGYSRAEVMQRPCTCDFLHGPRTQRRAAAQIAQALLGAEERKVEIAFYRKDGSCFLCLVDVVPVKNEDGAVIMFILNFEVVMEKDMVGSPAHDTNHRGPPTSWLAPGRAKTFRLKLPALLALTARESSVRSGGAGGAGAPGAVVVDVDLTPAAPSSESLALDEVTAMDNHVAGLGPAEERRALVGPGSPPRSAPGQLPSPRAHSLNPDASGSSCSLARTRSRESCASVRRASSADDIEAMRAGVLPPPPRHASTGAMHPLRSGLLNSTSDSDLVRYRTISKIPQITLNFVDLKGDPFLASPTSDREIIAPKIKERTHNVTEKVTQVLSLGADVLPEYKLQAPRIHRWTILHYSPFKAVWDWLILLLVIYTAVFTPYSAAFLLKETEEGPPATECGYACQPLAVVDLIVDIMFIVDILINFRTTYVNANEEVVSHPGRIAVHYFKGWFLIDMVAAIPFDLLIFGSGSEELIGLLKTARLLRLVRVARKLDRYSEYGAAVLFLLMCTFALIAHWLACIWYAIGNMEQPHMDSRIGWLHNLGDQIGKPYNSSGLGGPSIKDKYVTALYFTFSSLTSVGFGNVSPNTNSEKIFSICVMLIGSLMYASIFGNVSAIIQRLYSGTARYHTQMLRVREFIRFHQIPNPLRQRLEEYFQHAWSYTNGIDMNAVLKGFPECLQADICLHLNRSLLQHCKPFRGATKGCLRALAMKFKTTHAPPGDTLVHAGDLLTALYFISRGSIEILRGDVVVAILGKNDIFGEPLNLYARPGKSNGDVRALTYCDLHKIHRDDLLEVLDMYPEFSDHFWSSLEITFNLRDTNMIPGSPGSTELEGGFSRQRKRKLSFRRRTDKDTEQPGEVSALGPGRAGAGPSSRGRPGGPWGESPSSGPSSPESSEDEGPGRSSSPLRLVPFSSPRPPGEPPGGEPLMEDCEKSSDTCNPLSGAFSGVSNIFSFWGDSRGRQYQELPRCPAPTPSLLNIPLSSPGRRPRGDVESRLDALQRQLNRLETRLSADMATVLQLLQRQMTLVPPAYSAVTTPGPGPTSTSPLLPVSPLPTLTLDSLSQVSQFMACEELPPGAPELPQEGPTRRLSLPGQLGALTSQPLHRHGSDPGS
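Also: peak tail current of the secondary pulse compared with the same well before compound.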

| Compound | hERG current change (%, negative = inhibition) at 10uM [%] |
| --- | --- |
| Cc1[nH]c2ccccc2c1C(=O)C(C)OC(=O)c1ccc(Cl)nc1 (stereo not shown) | -12.9 |
| O=C(O)CCN1c2ccccc2Sc2ccccc21 | 16.5 |
| CCOc1ccc(CN2CCN(C(=O)c3ccco3)CC2)cc1.O=C(O)C(=O)O | -26.8 |
| O=C(NCc1cccs1)C1CCCN1C(=O)Nc1ccccc1 (stereo not shown) | 21 |
| CSc1cccc(NC(=O)C2CCCN(c3ncnc4c3nc3n4CCCCC3)C2)c1 (stereo not shown) | -47.9 |
| CCNC(=O)OCC12CC3CC(CC(C3)C1)C2 | -5.85 |
| CCC(C)NCCCCOc1cc(C)cc(C(C)C)c1 (stereo not shown) | -54.9 |
| Cc1ccc(S(=O)(=O)NCCC(=O)OCC(=O)N(C)c2ccccc2)cc1 | 4.35 |
| N=c1c2c3c(sc2ncn1CCCO)CCCC3 | -19.5 |
| COC(=O)c1cn(C)c2ccc(S(=O)(=O)N3CC(C)CC(C)C3)cc2c1=O (stereo not shown) | -5.76 |
| COc1ccc(C(CNC(=O)COc2ccc([N+](=O)[O-])cc2)N2CCCCC2)cc1 (stereo not shown) | -69.9 |
| CCC(=O)N=c1sc2ccccc2n1-c1ccccc1 | 17.8 |
| O=C1CC2(CCCC2)C(=O)N1CN1CCN(S(=O)(=O)c2ccc(Cl)c(Cl)c2)CC1 | 3.53 |
| Cc1ccccc1S(=O)(=O)Cc1ccc(C(=O)NCCN(Cc2ccccc2)C(C)C)o1 | -55.6 |
| COc1ccccc1NS(=O)(=O)c1cc(C)ccc1C | 4.55 |
| COCCN(C(=O)c1ccccc1)c1nc(-c2ccc(OC)cc2)cs1 | 28.5 |
| CCOC(=O)CNC(=O)CN1CCC(c2nc3ccccc3[nH]2)CC1 | 13.7 |
| CCCCn1cnc2cc(NCc3cccc(OC)c3O)ccc21 | -51.2 |
| S=C(Nc1ccccc1)Nc1nc2ccccc2n1CCOc1ccc(Br)cc1 | 11.6 |
| CC(=O)c1ccccc1OCc1ccc(S(=O)(=O)Cc2ccccc2)cc1 | -26.6 |
| O=C(O)/C=C/c1ccccc1Oc1ccc(Cl)cc1Cl | -8.85 |
| Cc1cccc(CC2SC(N3CCN(c4ccccc4)CC3)=NC2=O)c1 (stereo not shown) | -53.5 |
| Cc1cc(C)nc(/N=C(\N)N(Cc2ccccc2)Cc2ccccc2)n1 | -70.6 |

| Compound | hERG current change (%, negative = inhibition) at 10uM [%] |
| --- | --- |
| CC1CCN(C(=O)c2ccc(-n3cnnn3)cc2)CC1 | -72.1 |
| COc1ccccc1N1C(=O)NC(=O)C(CCc2ccncc2)(CCc2ccncc2)C1=O | -46.6 |
| O=C(CSc1nc2ccccc2nc1N1CCOCC1)Nc1ccccc1F | -4.19 |
| O=c1c2ccccc2oc2cc(NCCCN3CCOCC3)ccc12 | -29.7 |
| CCc1nc(CN2CCN(c3cc(C(F)(F)F)ccn3)CC2)c(C)[nH]1 | -45.2 |
| Cn1c(O)c(/C=C2\N=c3ccccc3=C2CCNC(=S)NC2CC2)c(=O)n(C)c1=O | -44.6 |
| CC(C)(C)C1CCC(=NOC(=O)c2ccc(F)cc2)CC1 (stereo not shown) | 15.7 |
| CC(=O)N1CN2CN(C(C)=O)CC(C(=O)c3ccccc3)(C2)C1 | 11 |
| CC1CCC(C(C)C)C(OC(=O)Cn2c(-c3ccc(Br)cc3)[n+](C)c3ccccc32)C1.[Cl-] (stereo not shown) | -78.3 |
| C[C@@H]1C=C(C(=O)N2CCN(Cc3ccc4c(c3)OCO4)CC2)O[C@H](OCCCCO)C1 | 4.01 |
| CC1CC(C)CN(CCCNC(=O)C2CCCN(c3ncnc4c3nc3n4CCCCC3)C2)C1 (stereo not shown) | -14.1 |
| CCOC(=O)N1CCC(NC(=O)c2oc3c(C)c(C)ccc3c2C)CC1 | -32.2 |
| O=C(COc1ccc(Cl)cc1)N(Cc1cccs1)C1CCS(=O)(=O)C1 (stereo not shown) | -48.1 |
| Cc1onc(-c2ccccc2Cl)c1C(=O)Nc1nnc(-c2ccc(Cl)cc2Cl)s1 | 17 |
| Cc1ccc(-n2nc3c(=O)n(C(C)C(=O)NCc4ccco4)nc(C)c3c2C)cc1 (stereo not shown) | -41.3 |
| O=C(NCC1CCCCC1)c1cc(S(=O)(=O)N2CCCCC2)ccc1N1CCOCC1 | -7.89 |
| CC(=O)c1cccc(NC(=O)CSc2n[nH]c(-c3ccncc3)n2)c1 | 10.5 |
| CC(NC(=O)Nc1ccccc1)C(c1cccs1)N1CCN(C)CC1 (stereo not shown) | -17.8 |
| NNc1nc(-c2ccccc2Cl)nc2ccccc12 | 11.1 |
| FC(F)(F)c1nc(N2CCCC2)ncc1-c1nnnn1-c1ccc(Cl)cc1 | -4.4 |
| CCCCn1c(SCc2nc(N)nc(Nc3ccccc3C)n2)nc2ccccc2c1=O | -1.63 |
| COc1cc(Cc2ccc(N)c(OC)c2)ccc1N | 11.1 |
| Cc1cc(C)c2cc(C(=O)N3CCC(N4CCCCC4)CC3)[nH]c2c1 | -69.2 |

| Compound | hERG current change (%, negative = inhibition) at 10uM [%] |
| --- | --- |
| COc1ccc(C)cc1Nc1c2c(nc3ccccc13)CCC2 | -56.7 |
| N/C(Cc1ccc([N+](=O)[O-])cc1)=N\OC(=O)c1ccc(Br)cc1 | -41.5 |
| COc1ccc(-c2cc(C)no2)cc1S(=O)(=O)NCCCN1CCN(c2ccccc2)CC1 | -68 |
| Cc1cccc(Nc2nc(N)nc(CN3CCN(Cc4ccc5c(c4)OCO5)CC3)n2)c1 | -75.2 |
| CC(C)NCCCOc1ccc(Cl)cc1Br.O=C(O)C(=O)O | -54.4 |
| O=C(NC1CCCc2ccccc21)c1ccc([N+](=O)[O-])cc1 (stereo not shown) | -53.4 |
| CCN1CCN(CC(=O)Nc2ccc(Cl)c(Cl)c2)C(=O)C1=O | -5.76 |
| CC(C)Cn1c(N)c(C(=O)COC(=O)CCNS(=O)(=O)c2ccccc2)c(=O)n(C)c1=O | -48.4 |
| O=C(NCCc1c[nH]c2ccccc12)/C(=C/c1cccnc1)NC(=O)c1ccco1 | -64.7 |
| COc1ccc(C(=O)N/C(=C\c2cn(S(=O)(=O)N(C)C)c3ccccc23)C(=O)N2CCOCC2)cc1 | -47 |
| CCNC(=S)NNC(=O)CCn1cc(C)cn1 | 20.7 |
| CCOC(=O)CNc1nc(Cl)nc(Nc2ccc(OC)cc2OC)n1 | 19.2 |
| O=C(COC(=O)Cc1ccccc1[N+](=O)[O-])NCC1CCCCC1 | 0.647 |
| O=C(CN(CC1CCCO1)C(=O)CNS(=O)(=O)c1ccc(Cl)cc1)NCCc1ccccc1 (stereo not shown) | -20.8 |
| Cc1ccc(Oc2ccc(NC(=O)Cn3ccsc3=N)cc2)cc1.Cl | -45.1 |
| COc1ccc(Cn2nnnc2C(c2cc3cc(C)ccc3[nH]c2=O)N2CCN(C)CC2)cc1 (stereo not shown) | -24.4 |
| Cc1onc(-c2ccccc2)c1C(=O)N/N=C/c1ccc(O)c([N+](=O)[O-])c1 | 9.34 |
| O=S(=O)(/C=C/c1ccccc1)N1CCN(c2nc(-c3cccnc3)nc3ccccc23)CC1 | -23.6 |
| Cc1nnc(SCC2=C(C(=O)O)N3C(=O)C(NC(=O)Cn4ncc(Cl)c4C)C3SC2)s1 (stereo not shown) | 26.9 |
| CSc1ncc(CN2CCc3c([nH]c4ccccc34)C2c2cccc(O)c2)cn1 (stereo not shown) | -22.9 |
| CCCCCc1cc(=O)oc2c(C(CCN(CC)CC)c3cc(OC)c(OC)c(OC)c3)c(OC)cc(OC)c12 (stereo not shown) | -38.2 |
| Cc1nnc(SCC(=O)Nc2cccc([N+](=O)[O-])c2)n1CC1CCCO1 (stereo not shown) | -13 |
| CC(=O)c1cccc(CN2CCCC(CCC(=O)NCc3ccc(C)o3)C2)c1 (stereo not shown) | -16.2 |

| Compound | hERG current change (%, negative = inhibition) at 10uM [%] |
| --- | --- |
| NC(=O)c1nsc(C(=O)N(CCCN2CCOCC2)C(C(=O)NC2CCCCC2)c2ccc(Cl)cc2)c1N (stereo not shown) | -42.8 |
| CCn1cc(C(=O)N2CCN(c3ccccc3F)CC2)c(=O)c2ccc(C)nc21 | -5.94 |
| CCOc1ccc(/C=C(\C#N)C(=O)c2c(C)[nH]c3ccccc23)cc1OC | -4.5 |
| Cc1nc2c(-c3ccc(F)cc3)c(C)nn2c(C)c1CCC(=O)NCCN1CCOCC1 | -24.3 |
| O=C(Cn1ncc(N2CCCC2)c(Br)c1=O)c1ccc(Cl)cc1 | -23.1 |
| COc1ccc(N(CC(=O)N2CCCCC2)S(=O)(=O)c2c(C)nn(C)c2C)cc1 | 4.36 |
| Cc1ccc2nc(NCCc3ccc(Cl)cc3)c3nncn3c2c1 | 8.75 |
| COc1cccc(C=O)c1OCCN1C(=O)c2ccccc2C1=O | 4 |
| COc1ccc(C(=O)CC(=O)C(=O)Nc2ccc(C)c(C)c2)cc1 | -12.2 |
| CCCn1c(SCC(=O)/C(C#N)=C(\C)N)n[nH]c1=O | 7.25 |
| COc1ccccc1C(=O)Nc1ccnn1C1CCN(C/C=C/c2ccccc2)CC1 | -78.9 |
| CCOC(=O)CC1(c2ccccc2)CCOC(C)(C)C1 (stereo not shown) | 10.2 |
| CCOc1ccc(S(=O)(=O)N2CCN(CN3C(=O)CC4(CCCC4)C3=O)CC2)cc1 | -8.79 |
| Cc1[nH]n(-c2ccccc2)c(=O)c1CCO | 13.7 |
| O=C(C[n+]1ccc(C(=O)c2ccccc2)cc1)Nc1ccc(C(F)(F)F)cc1.[Cl-] | -11.6 |
| CCOc1ccc(CNC(=O)C2CCN(c3nn4c(=O)cc(C)nc4s3)CC2)cc1 | -45.8 |
| CC(OC(=O)c1ccc(S(=O)(=O)NCc2ccco2)cc1)C(=O)Nc1ccc(Cl)cn1 (stereo not shown) | -39.8 |
| Fc1ccccc1Cc1noc(CN2CCN(C/C=C/c3ccccc3)CC2)n1 | -74 |
| O=C1CC2(CCN(C(=O)c3ccccc3Br)CC2)Oc2ccccc21 | -76.9 |
| O=C1CCCCC1C(Nc1ccc(Br)cc1)c1ccccc1 (stereo not shown) | 4.34 |
| CCOC(=O)c1c(NC(=O)CSc2nnc(-c3cccnc3)n2Cc2ccco2)sc(C)c1C | -24.7 |
| O=C(NCc1ccccn1)C1CC(c2ccccc2Cl)=NO1 (stereo not shown) | 14.1 |
